# Assay results taken from PubChem BioAssay (EPA / NIEHS).
# Calls of active or inactive are those of the source. Rule for the calls: active = hit-call score of the fitted dose curve at least 0.9, where 1 is the maximum; inconclusive = response in the unintended direction; inactive = score below 0.9.
# Target: PGR (gene 5241) (UniProt P06401)
# Test: TOX21_PR_BLA_Followup_Antagonist_ratio: Tox21 HEK293 Progesterone Receptor (PR) Antagonism Beta-lactamase Follow-Up Assay, Ratio (AID 2283934)
# Procedure: TOX21_PR_BLA_Followup is a secondary assay for specificity for the TOX21_PR_BLA_Agonist assay. To differentiate true PR agonists from cytotoxic substances, this follow up assay is multiplexed with a cell viability assay. The compounds were also tested for auto fluorescence that may interfere with the biological target readout resulting in potential false positives and/or negatives. To identify the compounds that stimulate PR signaling, a PR-UAS-bla GripTite cell line i.e. PR-UAS-bla HEK293T (Invitrogen, Carlsbad, CA, USA) containing a beta-lactamase reporter gene under the control of an UAS response element was used to screen Tox21 10K compound library. The cytotoxicity of the Tox21 compound library against the PR-bla cell line was tested in parallel by measuring the cell viability using CellTiter-Glo assay in the same wells. TOX21_PR_BLA_Followup_Antagonist_ratio is an assay readout measuring reporter gene via receptor activity and designed using inducible reporter (beta lactamase induction) detected with GAL4 b-lactamase reporter gene. The signal is derived from the ratio of cleaved (ch2) to uncleaved (ch1) reporter gene substrate used as the measure of target activity.Data from the assay component TOX21_PR_BLA_Followup_Antagonist_ratio was analyzed into 1 assay endpoint. This assay endpoint, TOX21_PR_BLA_Followup_Antagonist_ratio, was analyzed in the positive analysis fitting direction relative to DMSO as the negative control and baseline of activity. Using a type of inducible reporter, measures of receptor for gain-of-signal activity can be used to understand the reporter gene at the pathway-level as they relate to the gene NR3C3. Furthermore, this assay endpoint can be referred to as a primary readout, because this assay has produced multiple assay endpoints where this ratio serves a reporter gene function to understand target activity. To generalize the intended target to other relatable targets, this assay endpoint is annotated to the nuclear receptor intended target family, where the subfamily is steroidal.
# Assay Protocol: PR-UAS-bla HEK293T cells were dispensed at 3,000 cells/4 uL of assay medium containing 2% charcoal stripped FBS per well into black wall/clear-bottom 1536-well plates using a Multidrop Combi (ThermoFisher Scientific, Waltham, MA) dispenser. After the assay plates were incubated at a 37C and 5% CO2 for 6 hr, 23 nL of compounds dissolved in DMSO, positive controls or DMSO only was transferred to the assay plate by a Pintool station (Kalypsys, San Diego, CA), followed by addition of 1 uL (1nM as final concentration) of Promegestone (R5020) in assay medium using a BioRAPTR FRD (Flying Reagent Dispenser, Aurora Discovery, San Diego, CA). The plates were incubated at 37C and 5% CO2 for 16 hr. Then 1 uL of LiveBLAzer B/G FRET substrate was added using a FRD. After the plates were incubated at room temperature for 2 hours, fluorescence intensity was measured by an Envision plate reader (PerkinElmer, Shelton, CT).
# PGR (gene 5241), sequence (P06401 whole entry, looked up): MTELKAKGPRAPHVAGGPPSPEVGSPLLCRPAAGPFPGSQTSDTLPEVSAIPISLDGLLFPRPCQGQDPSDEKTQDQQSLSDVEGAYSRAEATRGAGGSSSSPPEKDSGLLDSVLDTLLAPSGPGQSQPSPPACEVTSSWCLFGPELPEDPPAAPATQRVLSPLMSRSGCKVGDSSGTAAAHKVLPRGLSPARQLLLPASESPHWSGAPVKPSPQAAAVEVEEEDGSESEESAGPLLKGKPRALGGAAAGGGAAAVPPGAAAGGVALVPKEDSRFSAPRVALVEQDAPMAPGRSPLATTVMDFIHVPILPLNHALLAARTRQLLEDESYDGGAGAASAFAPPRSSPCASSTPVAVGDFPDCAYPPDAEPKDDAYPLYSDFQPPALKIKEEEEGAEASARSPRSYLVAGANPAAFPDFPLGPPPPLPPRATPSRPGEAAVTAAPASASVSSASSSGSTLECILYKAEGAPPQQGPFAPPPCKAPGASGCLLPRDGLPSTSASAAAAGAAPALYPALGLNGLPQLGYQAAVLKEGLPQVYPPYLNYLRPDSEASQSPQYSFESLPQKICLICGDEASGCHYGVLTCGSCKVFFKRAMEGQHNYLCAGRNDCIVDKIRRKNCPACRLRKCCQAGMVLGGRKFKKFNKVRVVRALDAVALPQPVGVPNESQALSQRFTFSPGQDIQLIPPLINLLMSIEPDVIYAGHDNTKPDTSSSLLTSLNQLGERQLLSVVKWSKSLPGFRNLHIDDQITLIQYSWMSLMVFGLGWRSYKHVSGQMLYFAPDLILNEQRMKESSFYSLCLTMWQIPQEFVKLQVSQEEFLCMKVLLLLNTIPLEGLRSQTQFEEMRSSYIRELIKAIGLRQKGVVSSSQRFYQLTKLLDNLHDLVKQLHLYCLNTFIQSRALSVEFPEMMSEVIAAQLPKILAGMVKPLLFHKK
Structure (SMILES),AC50,outcome
O=S(=O)(c1ccc(Cl)cc1)c1cc(Cl)c(Cl)cc1Cl,27.3 µM (active),–
O=S(=O)(Oc1ccc(Cl)cc1)c1ccc(Cl)cc1,–,inactive
CC(O)(CS(=O)(=O)c1ccc(F)cc1)C(=O)Nc1ccc(C#N)c(C(F)(F)F)c1 (configuration not stated),5.64 µM (active),–
Nc1ccc(-c2ccccc2)cc1,22.3 µM (active),–
CCCSP(=S)(OCC)Oc1ccc(SC)cc1 (configuration not stated),–,inactive
CC(C)(C1CCC(O)CC1)C1CCC(O)CC1 (configuration not stated),–,inactive
Cc1ccccc1OP(=O)(Oc1ccccc1C)Oc1ccccc1C,39.9 µM (active),–
CCCSP(=S)(OCC)Oc1ccc(Cl)cc1Cl (configuration not stated),22.6 µM (active),–
OC(c1ccc(Cl)cc1)(c1ccc(Cl)cc1)c1cccnc1,29.3 µM (active),–
O=[N+]([O-])c1ccc(Nc2ccccc2)cc1,11.4 µM (active),–
CCOP(=S)(OCC)Oc1ccc(Cl)cc1Cl,33.2 µM (active),–
CC(C)CC(C)(c1ccc(O)cc1)c1ccc(O)cc1,12.7 µM (active),–
